Shown are actives, neighbours in structure and some others; about 3.5% of the full set was active somewhere.
MITF inh: MITF inhibitors, primary screen, biochemical, AlphaScreen, human | AlphaScreen MITF homodimerization, bead proximity signal | inhibition, % at 2.6 µM | actives 0.91% (n = 650,000) | AID 1259374, 2018; in the data active = inhibition above about 50%
Target sequence (O75030 whole entry, looked up): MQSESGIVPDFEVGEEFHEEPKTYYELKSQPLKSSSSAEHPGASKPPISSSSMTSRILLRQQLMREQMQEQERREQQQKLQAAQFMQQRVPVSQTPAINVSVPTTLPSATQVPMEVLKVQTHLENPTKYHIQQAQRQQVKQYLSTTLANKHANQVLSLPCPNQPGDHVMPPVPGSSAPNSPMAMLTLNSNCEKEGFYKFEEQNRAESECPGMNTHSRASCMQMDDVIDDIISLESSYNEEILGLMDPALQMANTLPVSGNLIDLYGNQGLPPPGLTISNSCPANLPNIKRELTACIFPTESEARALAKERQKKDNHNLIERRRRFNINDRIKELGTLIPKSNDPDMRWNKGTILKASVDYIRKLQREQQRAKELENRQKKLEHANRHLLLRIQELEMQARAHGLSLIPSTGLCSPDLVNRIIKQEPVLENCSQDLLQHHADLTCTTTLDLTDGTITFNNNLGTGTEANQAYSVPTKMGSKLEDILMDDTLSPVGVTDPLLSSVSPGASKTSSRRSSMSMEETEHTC
GPR151 ag: activators of human GPR151, primary screen, cell-based, PathHunter beta-arrestin, luminescence; G-protein coupled receptor 151 (Homo sapiens), Q8TDV0; PathHunter beta-arrestin GPR151 cells; activation, % at 11.2 µM; actives 1% (n = 650,000); AID 1508602, 2020; in the data active = activation above about 4.9%
FBW7 activator: FBW7 E3 ligase activators, primary screen, biochemical, AlphaScreen, human; AlphaScreen FBW7–phospho-cyclin E peptide binding, activator screen; normalized activity (activation), % at 26.1 µM; actives 0.13% (n = 650,000); AID 1259310, 2017; in the data active = normalized activity above about 1.9%;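 note: purified mutant Fbw7 with reduced substrate affinity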
TEAD-YAP inh: TEAD-YAP interaction inhibition, primary screen, TEAD-YAP interaction inhibitor project, luminescence, HEK-TIYL cells. TEAD-Gal4/YAP UAS-luciferase luminescence. actives 1.4% (n = 640,000). inhibition, % at 9.12 µM; in the data active = inhibition above about 32%
MITF inh conf: MITF inhibitors, retest of hits, confirmation, biochemical, AlphaScreen, triplicate; shares compounds with MITF inh; AlphaScreen MITF homodimerization, biotin/His-MITF beads; inhibition, % at 2.6 µM; actives 16% (n = 4,700); AID 1259372, 2018;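 active = inhibition above a cutoff derived from the DMSO control wells, cut at about 28% in these data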;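 note: inhibitors lower the bead chemiluminescence by keeping MITF from dimerizing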
AlphaScreen intf2: AlphaScreen optical interference compounds, counter-screen for MITF inhibitor project, biochemical, triplicate; LysRS AlphaScreen counterscreen, signal interference; AID 1259376, 2018; inhibition, % at 2.6 µM; actives 7.6% (n = 4,700); shares compounds with MITF inh;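 active = inhibition above a cutoff derived from the DMSO control wells, cut at about 30% in these data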
Each line names hits and unclear results; the compound was inactive in the other large screens (follow-up assays come after a bar, where shown).

Cc1ccc(CN2CCN(Cc3ccccn3)CC2)cc1	MITF inh 68 | MITF inh conf inactive | AlphaScreen intf2 inactive
Cc1ccc(COc2ccc3c4c(c(=O)oc3c2)CCCC4)cc1	none
O=C(O)CN1C(=O)/C(=C/c2ccc(SCc3ccco3)o2)SC1=S	none
O=C(/C=C/c1ccccc1)N1CCN(Cc2nc(-c3ccc(F)cc3)cs2)CC1	TEAD-YAP inh 39
O=C(CN1CCCCC1)Nc1ccccc1N1CCOCC1	MITF inh 60 | MITF inh conf inactive | AlphaScreen intf2 inactive
COc1ccc(C2c3[nH]c4ccccc4c3CC3C(=O)N(c4ccccc4)C(=S)N32)cc1 (configuration not stated)	none
COCCCn1c(C)nnc1SCC(=O)Nc1nnc(C)s1	none
Nc1ccc2oc(-c3cccc(Br)c3)nc2c1	none
O=C(c1ccncc1)N1CCN(Cc2ccccc2C(F)(F)F)CC1	MITF inh 69 | MITF inh conf inactive | AlphaScreen intf2 inactive
CCOc1ccc(C(=O)NC(=S)Nc2cccc(C)n2)cc1[N+](=O)[O-]	none
CCOC(=O)C1CCN(C(=O)c2ccc(N3CC4CC(C3)c3cccc(=O)n3C4)c(NC(=O)c3ccc(F)cc3)c2)CC1 (configuration not stated)	none
COc1cc(CNc2ccccc2)cc2c1OCO2	MITF inh 62 | MITF inh conf inactive | AlphaScreen intf2 inactive
c1ccc(Oc2cccc(CN3CCN(Cc4ccncc4)CC3)c2)cc1	MITF inh 69 | MITF inh conf inactive | AlphaScreen intf2 inactive
COCCCNCCOc1ccc2ccccc2c1Br	MITF inh 59 | MITF inh conf inactive | AlphaScreen intf2 inactive
COc1ccc(N2CC(CNC(=O)Cc3ccc(F)cc3)CC2=O)cc1 (configuration not stated)	MITF inh 55 | MITF inh conf inactive | AlphaScreen intf2 inactive
Cc1nc(C)c(C(=O)Nc2ccc(Br)cc2)o1	MITF inh 55.9 | MITF inh conf inactive | AlphaScreen intf2 inactive
CCOc1ccc(CNC(=O)CN2C(=O)C(CC)Sc3ccccc32)cc1OC (configuration not stated)	MITF inh 51 | MITF inh conf inactive | AlphaScreen intf2 inactive
CC(=O)Nc1ccc(Nc2nc(Nc3nc4ccccc4n3C)nc3c2ncn3C2CCCCC2)cc1	none
CC1CCCN(C(=O)C2CCN(Cc3cccc(O)c3)CC2)C1 (configuration not stated)	none
CCCOc1ccc(C(=O)Nc2cccc(-c3nc4ncccc4o3)c2)cc1	MITF inh 69.4 | MITF inh conf inactive | AlphaScreen intf2 inactive
Cc1ccc(Nc2c3c(nc4ccc(C)cc24)CCC3)cc1	none
O=C(CNC1CCCCC1)Nc1ccccc1N1CCCCC1	MITF inh 54 | MITF inh conf inactive | AlphaScreen intf2 inactive
COc1cccc(CN2CCN(Cc3cccnc3)CC2)c1	MITF inh 79 | MITF inh conf inactive | AlphaScreen intf2 inactive
COC(=O)c1ccc2c(=O)n(CCc3ccc(OC)c(OC)c3)c(SCC(=O)Nc3ccc(C)c(Cl)c3)nc2c1	none
CC(C)CC(NC(=O)/C(=C\c1ccccc1)NC(=O)c1ccco1)C(=O)O (configuration not stated)	none
COc1cc(CNCc2ccncc2)cc(OC)c1OC	MITF inh 58.1 | MITF inh conf inactive | AlphaScreen intf2 inactive
O=C(NCc1ccccc1)/C(=C\c1ccc(Cl)cc1)NC(=O)c1ccco1	none
COc1ccccc1C(=O)N1CCN(Cc2ccccc2[N+](=O)[O-])CC1	none
COC(=O)C12CC3C(C1C(C)=NN2C(C)=O)C3(C)C (configuration not stated)	none
Fc1cccc(CN2CCN(C3CCCC3)CC2)c1	MITF inh 52 | MITF inh conf inactive | AlphaScreen intf2 inactive
CSc1nc(NN)c2c3c(sc2n1)CN(C)CC3	MITF inh 73.8 | MITF inh conf inactive | AlphaScreen intf2 inactive
COc1ccc(CN2CCN(C3CCN(Cc4ccccc4)CC3)CC2)cc1OC	none
O=C1C(=O)N(Cc2ccc(Cl)c(Cl)c2)c2ccc([N+](=O)[O-])cc21	none
CCCCNC(=O)CCCCCn1nnc2ccccc2c1=O	MITF inh 72.8 | MITF inh conf inactive | AlphaScreen intf2 inactive
Cc1ccc(CN2CCC(C(=O)N3CCc4ccccc4C3)CC2)o1	MITF inh 54 | MITF inh conf inactive | AlphaScreen intf2 inactive
c1ccc(CN2CCN(C3CCCCCC3)CC2)cc1	MITF inh 70 | MITF inh conf inactive | AlphaScreen intf2 inactive
CN(C)CC(C)(C)CNC(=O)C1CCN(Cc2ccccc2Cl)CC1	MITF inh 63 | MITF inh conf inactive | AlphaScreen intf2 inactive
O=C(c1nc2ccccn2c1CN1CCCC1)N1CCN(C2CCCCC2)CC1	none
O=[N+]([O-])c1ccccc1S(=O)(=O)N1CCN(Cc2cccc(F)c2)CC1	MITF inh 56.2 | MITF inh conf inactive | AlphaScreen intf2 inactive
Cn1c(SCc2c[nH]c3ccccc23)nnc1-c1ccc(Cl)cc1Cl	none
N#CC1(C#N)[C@H](c2cccnc2)[C@@H](C(=O)c2ccccc2)N2c3ccc(Cl)cc3C=C[C@@H]21	none
CCN1CCN(CC(=O)N/N=C/c2ccc(Cl)c(Cl)c2)CC1	MITF inh 67.8 | MITF inh conf inactive | AlphaScreen intf2 inactive
COC(=O)c1ccc(Cn2c([N+](=O)[O-])cnc2C)cc1	MITF inh 78 | MITF inh conf inactive | AlphaScreen intf2 inactive
Cc1ccc(-c2csc3nc(CN(C)C4CCN(C)CC4)[nH]c(=O)c23)cc1	MITF inh 59.5 | MITF inh conf inactive | AlphaScreen intf2 inactive
O/N=C/c1ccc[n+](C/C=C/c2ccccc2)c1	none
CC(NC(=O)CNCc1ccccn1)c1ccccc1 (configuration not stated)	MITF inh 74 | MITF inh conf inactive | AlphaScreen intf2 100
O=C1OC(c2cc(C3=N/C(=C\c4ccccc4)C(=O)O3)cc(C3=N/C(=C/c4ccccc4)C(=O)O3)c2)=N/C1=C\c1ccccc1	MITF inh 58 | MITF inh conf 30 | AlphaScreen intf2 inactive
COc1ccc(OC)c(CN2CCCC(C(=O)N3CCCCC3)C2)c1 (configuration not stated)	MITF inh 78 | MITF inh conf inactive | AlphaScreen intf2 inactive
Cc1ccc(NCc2ccccn2)c(Br)c1	MITF inh 59 | MITF inh conf inactive | AlphaScreen intf2 inactive
CCN(CC)CCN(C)Cc1c(F)cccc1Cl	MITF inh 56 | MITF inh conf inactive | AlphaScreen intf2 inactive
CCOc1ccccc1CN1CCC(N2CCCCCC2)CC1	MITF inh 78 | MITF inh conf inactive | AlphaScreen intf2 inactive
CCOC(=O)C1CCCCN1Cc1ccc(Br)cc1 (configuration not stated)	MITF inh 55 | MITF inh conf inactive | AlphaScreen intf2 inactive
Nc1nc(N2CCOCC2)nc2c1ncn2-c1ccccc1	none
O=C(C1CCCN(Cc2ccco2)C1)N1CCCCCC1 (configuration not stated)	MITF inh 54 | MITF inh conf inactive | AlphaScreen intf2 inactive

High-throughput results from PubChem BioAssay.
